The nature of assay [1]: antimalarial activity against Dd2 strain (AID 2302;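 active means growth inhibition above 50% at the single 2 µM test dose, taken to imply half-maximal potency below 2 µM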;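 further: 0% = DMSO untreated growth and 100% = chloroquine plus artemisinin killed control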). Conditions: P. falciparum Dd2 in RBCs, LDH growth readout, 72 h; at 2 µM; active compounds read high.
Assay [2] in a line: human hepatoma cell viability loss – ATP luminescence, cytotoxicity control for P. falciparum antimalarial project, primary screen (AID 2303;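 active means inhibition above 50%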;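 further: 0% = DMSO wells and 100% = digitonin-killed cells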). To be noted: HepG2 viability, 24-48 h, at 10 µM, active compounds read high.
For assay [3], the target named is L-lactate dehydrogenase (Plasmodium falciparum (isolate CDC / Honduras)) (UniProt Q27743). The experiment in a line: PfLDH activity inhibition – cell lysate, 3D7 strain, counter-screen for P. falciparum growth inhibition project (AID 2304).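 Further: 0% = vehicle and 100% = reference inhibitor.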 To be noted: P. falciparum 3D7 crude extract, LDH APAD/NBT absorbance; at 2 µM; active compounds read high. On the technique in general: A counterscreen serves to expose hits that act by an unwanted route or on another target.
L-lactate dehydrogenase (Plasmodium falciparum (isolate CDC / Honduras)), sequence (Q27743 whole entry, looked up): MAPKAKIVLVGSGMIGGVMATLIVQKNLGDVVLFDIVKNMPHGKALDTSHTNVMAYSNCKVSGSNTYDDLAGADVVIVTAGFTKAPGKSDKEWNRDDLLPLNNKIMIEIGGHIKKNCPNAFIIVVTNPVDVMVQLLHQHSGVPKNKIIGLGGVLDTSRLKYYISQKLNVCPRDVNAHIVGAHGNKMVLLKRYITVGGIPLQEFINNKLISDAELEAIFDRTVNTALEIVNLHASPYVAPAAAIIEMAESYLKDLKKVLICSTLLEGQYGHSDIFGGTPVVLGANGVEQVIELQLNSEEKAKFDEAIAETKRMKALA

Assay [4] can be described thus: inhibition of 3D7 malaria parasite growth – strain 3D7 (AID 2306).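 Further: 0% = DMSO wells and 100% = chloroquine plus artemisinin control wells.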 Conditions: P. falciparum 3D7 erythrocytic growth, LDH absorbance, 72 h; at 2 µM; active compounds read high.
Assay [5] deals with Calcium-dependent protein kinase 1 (Plasmodium falciparum (isolate 3D7)) (UniProt P62344). The experiment in a line: PfCDPK1 kinase inhibitors, biochemical, TCAMS library (AID 1159585; cut-off not given, nearly all actives have IC50 up to about 0.98 µM;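 further: inhibitors leave more ATP so luminescence rises with inhibition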). Conditions: recombinant PfCDPK1, Kinase-Glo ATP depletion luminescence.
Calcium-dependent protein kinase 1 (Plasmodium falciparum (isolate 3D7)), sequence (P62344 whole entry, looked up): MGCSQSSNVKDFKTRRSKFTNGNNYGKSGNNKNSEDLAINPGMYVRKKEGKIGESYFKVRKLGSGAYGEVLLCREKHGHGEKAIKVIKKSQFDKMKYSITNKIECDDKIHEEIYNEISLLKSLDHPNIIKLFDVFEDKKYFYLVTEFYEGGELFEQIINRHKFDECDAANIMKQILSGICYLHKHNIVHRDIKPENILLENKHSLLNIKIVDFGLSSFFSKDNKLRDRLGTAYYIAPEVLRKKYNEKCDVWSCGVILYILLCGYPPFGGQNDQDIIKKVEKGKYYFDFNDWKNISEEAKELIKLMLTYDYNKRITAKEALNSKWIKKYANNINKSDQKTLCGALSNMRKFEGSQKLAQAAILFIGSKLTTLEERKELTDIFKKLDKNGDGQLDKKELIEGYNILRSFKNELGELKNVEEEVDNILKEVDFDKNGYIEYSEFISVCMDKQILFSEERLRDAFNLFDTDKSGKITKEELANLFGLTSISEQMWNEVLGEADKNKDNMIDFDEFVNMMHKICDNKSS
For assay [6], the target named is Plasmodium falciparum protein kinase 6 (PK6, PF3D7_1337100) (UniProt Q8IDW1). Put plainly: PfPK6 kinase inhibitors, biochemical, TCAMS library (AID 1159586). To be noted: recombinant PfPK6, Kinase-Glo ATP depletion luminescence. (In general: Kinase-Glo measures the ATP left after a reaction by luminescence.)
Plasmodium falciparum protein kinase 6 (PK6, PF3D7_1337100), sequence (Q8IDW1 1-305): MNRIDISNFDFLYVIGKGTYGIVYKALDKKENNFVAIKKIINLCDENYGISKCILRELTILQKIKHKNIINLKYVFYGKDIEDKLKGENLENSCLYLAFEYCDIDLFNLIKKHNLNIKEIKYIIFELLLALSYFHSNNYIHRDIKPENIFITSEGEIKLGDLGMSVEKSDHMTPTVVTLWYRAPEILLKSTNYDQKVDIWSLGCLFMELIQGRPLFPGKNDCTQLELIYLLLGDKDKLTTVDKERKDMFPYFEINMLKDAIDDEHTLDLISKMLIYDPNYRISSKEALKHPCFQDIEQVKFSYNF
In assay [7] the target is Protein kinase 7 (PK7), Plasmodium falciparum 3D7 (PF3D7_0213400) (UniProt Q7YTF7). Put plainly: inhibition of Plasmodium PK7 catalytic activity – biochemical, TCAMS antimalarial set, Kinase-Glo luminescence (AID 1159587). Conditions: recombinant PfPK7, Kinase-Glo ATP depletion luminescence.
Protein kinase 7 (PK7), Plasmodium falciparum 3D7 (PF3D7_0213400), sequence (Q7YTF7 1-343): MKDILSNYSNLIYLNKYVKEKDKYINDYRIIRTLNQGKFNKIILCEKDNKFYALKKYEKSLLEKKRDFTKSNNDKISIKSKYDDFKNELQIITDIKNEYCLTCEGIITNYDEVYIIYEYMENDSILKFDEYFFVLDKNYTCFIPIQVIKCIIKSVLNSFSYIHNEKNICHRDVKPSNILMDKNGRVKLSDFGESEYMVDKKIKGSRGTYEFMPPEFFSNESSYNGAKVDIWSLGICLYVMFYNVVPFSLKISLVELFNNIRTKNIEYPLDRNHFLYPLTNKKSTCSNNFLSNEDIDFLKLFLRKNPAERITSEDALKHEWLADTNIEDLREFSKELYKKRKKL
Assay [8] deals with Calcium-dependent protein kinase 4 (Plasmodium falciparum (isolate 3D7)) (UniProt Q8IBS5). The experiment in a line: PfCDPK4 kinase inhibitors, biochemical, TCAMS library (AID 1159588; cut-off not given, nearly all actives have IC50 up to about 0.91 µM). Conditions: recombinant PfCDPK4, Kinase-Glo ATP depletion luminescence.
Calcium-dependent protein kinase 4 (Plasmodium falciparum (isolate 3D7)), sequence (Q8IBS5 whole entry, looked up): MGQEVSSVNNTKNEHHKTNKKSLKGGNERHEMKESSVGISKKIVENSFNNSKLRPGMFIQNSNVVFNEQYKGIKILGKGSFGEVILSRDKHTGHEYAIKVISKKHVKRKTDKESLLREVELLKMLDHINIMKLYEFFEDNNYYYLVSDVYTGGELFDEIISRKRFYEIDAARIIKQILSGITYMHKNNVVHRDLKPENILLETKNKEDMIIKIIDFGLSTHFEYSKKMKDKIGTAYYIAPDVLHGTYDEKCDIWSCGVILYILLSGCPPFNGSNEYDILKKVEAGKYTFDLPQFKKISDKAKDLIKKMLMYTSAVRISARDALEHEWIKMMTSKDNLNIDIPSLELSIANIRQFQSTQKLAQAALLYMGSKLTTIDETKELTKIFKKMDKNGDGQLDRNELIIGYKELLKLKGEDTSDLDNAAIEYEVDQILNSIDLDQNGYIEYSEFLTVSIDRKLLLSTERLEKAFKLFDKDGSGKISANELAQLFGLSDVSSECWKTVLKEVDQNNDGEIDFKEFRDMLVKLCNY

As a reminder, the inhibition is the relative decrease from the control value, in per cent.

Unmarked numbers belong to inactive results. For part of these data: Measured potencies and affinities stand elsewhere. Activity calls are given as the source filed them. Unless noted, how the calls were made is not given here.

In the case of `O=C(/C=C/c1ccc(Cl)c(Cl)c1)N1CCC(CN2CCC(Cc3c[nH]c4ccccc34)CC2)CC1`, the figures for the growth inhibition in assay [1] and in assay [4] were 13% and 98% (active), respectively. Besides, the values for the inhibition in assay [2] and in assay [3] were 24% and 1%, respectively. Also, the outcome in assay [5], in assay [6], in assay [7] and in assay [8] was inactive.
For `Cc1ccccc1-c1nc2c(CN3CCC(O)(c4ccccc4)CC3)c(O)ccc2[nH]1`, the growth inhibition is 61% (active) in assay [1] and 92% (active) in assay [4]. The inhibition in assay [2] was 27%; in assay [3], 4%. Also, the outcome in assay [5], in assay [6], in assay [7] and in assay [8] was inactive.
On to `CNC(=O)COc1ccc(Nc2nnc(-c3ccc(C)c(S(=O)(=O)NCC4CCCO4)c3)c3ccccc23)cc1` (stereo not drawn), for which the growth inhibition in assay [1] is 68% (active); in assay [4] it was 90% (active). Also, the inhibition was -8% in assay [2] and 0% in assay [3]. Further, the result in assay [5], in assay [6], in assay [7] and in assay [8] was inactive.
On to `Cc1ccc(F)c(OC2CCN(c3ccc(C(=O)NC4CC4)cn3)CC2)c1`, for which the values for the growth inhibition in assay [1] and in assay [4] were 72% (active) and 92% (active), respectively. In addition, the inhibition was 10% in assay [2] and -2% in assay [3]. Besides, the outcome in assay [5], in assay [6], in assay [7] and in assay [8] was inactive.
Take `COc1ccc(-c2ccc(NC(=O)c3cccc(Cl)c3)c(F)c2)cc1CN1CCCN(C)CC1`: the growth inhibition in assay [1] was 42%; in assay [4], 100% (active). Also, the inhibition was 43% in assay [2] and 0% in assay [3]. In addition, the result in assay [5], in assay [6], in assay [7] and in assay [8] was inactive.
As for `CC(C)CCNC(=O)C1Cc2c([nH]c3cc(Cl)ccc23)C2(CCN(CCc3ccccc3)CC2)N1` (stereo not drawn), the growth inhibition was 55% (active) in assay [1] and 103% (active) in assay [4]. For the same compound, the inhibition was 17% in assay [2] and 5% in assay [3]. For the same compound, the outcome in assay [5], in assay [6], in assay [7] and in assay [8] was inactive.
On to `COc1cc2c(Nc3cccc(NC(=O)c4ccccc4)c3)ncnc2cc1OCCCN1CCOCC1`, for which the growth inhibition in assay [1] was 100% (active); in assay [4] it was 101% (active). The figures for the inhibition in assay [2] and in assay [3] were -14% and 5%, respectively. For the same compound, the result in assay [5], in assay [6], in assay [7] and in assay [8] was inactive.
For the compound `O=C(Nc1cccc(CN2CCCN(Cc3ccsc3)CC2)c1)c1ccc(-c2ccccc2)cc1`, the growth inhibition was 11% in assay [1] and 90% (active) in assay [4]. For the same compound, the inhibition in assay [2] was 30%; in assay [3], -4%. Besides, the result in assay [5], in assay [6], in assay [7] and in assay [8] was inactive.
For the compound `CS(=O)(=O)N1CC2(CCN(CCC(NC(=O)Nc3ccccc3)c3ccc(Cl)c(Cl)c3)CC2)c2ccccc21` (stereo not drawn), the growth inhibition in assay [1] is 72% (active); in assay [4], 99% (active). Besides, the values for the inhibition in assay [2] and in assay [3] were 23% and 5%, respectively. The outcome in assay [5], in assay [6], in assay [7] and in assay [8] was inactive.
On to `CN1CCN(Cc2ccc(-c3ccc4ncnc(Nc5ccc(OCc6ccccc6)cc5)c4c3)o2)CC1`, for which the growth inhibition in assay [1] was 90% (active); in assay [4], 97% (active). The inhibition was 9% in assay [2] and 2% in assay [3]. In addition, the outcome in assay [5], in assay [6], in assay [7] and in assay [8] was inactive.
`Cc1[nH]c(C)c(-c2ccc(-c3ccccc3F)nc2)c(=O)c1Cl`: the growth inhibition in assay [1] and in assay [4] was 97% (active) throughout. The inhibition in assay [2] is 7%; in assay [3], 6%. The outcome in assay [5], in assay [6], in assay [7] and in assay [8] was inactive.
With `CNc1nc(NN=Cc2cc3c(cc2[N+](=O)[O-])OCO3)nc(Nc2cccc(C(F)(F)F)c2)n1`, the growth inhibition was 60% (active) in assay [1] and 101% (active) in assay [4]. The inhibition in assay [2] is -1%; in assay [3], 2%. Moreover, the outcome in assay [5], in assay [6], in assay [7] and in assay [8] was inactive.
As for `Cc1cc(Nc2ccccc2)nc(NCCOc2ccccc2)n1`, the values for the growth inhibition in assay [1] and in assay [4] were 48% and 100% (active), respectively. For the same compound, the inhibition is -5% in assay [2] and -1% in assay [3]. The result in assay [5], in assay [6], in assay [7] and in assay [8] was inactive.
With `O=C(Nc1ccc(N2CCN(C(=O)C=Cc3ccccc3)CC2)c(Cl)c1)c1ccc([N+](=O)[O-])o1`, the growth inhibition in assay [1] was 90% (active); in assay [4], 97% (active). Further, the inhibition in assay [2] was 98% (active); in assay [3], -5%. Moreover, the outcome in assay [5], in assay [6], in assay [7] and in assay [8] was inactive.
On to `CC(=O)N[C@H](C(=O)Nc1ccc(-c2cccc(-c3nc4c(C)cccc4[nH]3)c2)cc1)C(C)C`, for which the figures for the growth inhibition in assay [1] and in assay [4] were 10% and 89% (active), respectively. The figures for the inhibition in assay [2] and in assay [3] were 9% and 2%, respectively. The outcome in assay [5], in assay [6], in assay [7] and in assay [8] was inactive.
Consider `CC(Cc1ccc(OCCN2CCN(c3cccc(C(F)(F)F)c3)CC2)cc1)NCC(O)c1cccc(C(F)(F)F)c1` (stereo not drawn), for which the figures for the growth inhibition in assay [1] and in assay [4] were 91% (active) and 97% (active), respectively. Also, the inhibition is 11% in assay [2] and 0% in assay [3]. Moreover, the result in assay [5], in assay [6], in assay [7] and in assay [8] was inactive.
For `O=C(/C=C/c1ccc(Cl)c(Cl)c1)N1CCC(CCN2CCC(c3c[nH]c4ccccc34)CC2)CC1`, the growth inhibition in assay [1] was 44%; in assay [4], 100% (active). Also, the inhibition in assay [2] is 56% (active); in assay [3], -3%. For the same compound, the outcome in assay [5], in assay [6], in assay [7] and in assay [8] was inactive.
On to `COc1cc(CNC(=S)NN=C(C)c2ccccn2)cc(OC)c1OC`, for which the growth inhibition was 92% (active) in assay [1] and 99% (active) in assay [4]. In addition, the values for the inhibition in assay [2] and in assay [3] were 45% and -4%, respectively. Also, the outcome in assay [5], in assay [6], in assay [7] and in assay [8] was inactive.
On to `c1ccc(CN2CCc3cc4nccc(N5CCNCC5)c4cc32)cc1`, for which the growth inhibition in assay [1] was 99% (active); in assay [4] it was 100% (active). For the same compound, the inhibition in assay [2] was 9%; in assay [3], -4%. The outcome in assay [5], in assay [6], in assay [7] and in assay [8] was inactive.
Consider `c1ccc2[nH]c(Nc3ccc(Nc4nc5ccccc5[nH]4)cc3)nc2c1`, for which the growth inhibition in assay [1] is 27%; in assay [4], 98% (active). Moreover, the inhibition in assay [2] is -3%; in assay [3], 1%. Also, the result in assay [5], in assay [6], in assay [7] and in assay [8] was inactive.
As to `COc1ccc(C=CC(=O)Nc2ccc(N3CCCC3)cc2)cc1`, the growth inhibition in assay [1] is 9%; in assay [4], 81% (active). Besides, the inhibition in assay [2] and in assay [3] was -1% in each case. In addition, the result in assay [5], in assay [6], in assay [7] and in assay [8] was inactive.

(Values after PubChem BioAssay.)
